Measured values reported in publication PMC5540273 (PLoS ONE, 2017).

Key:
Conditions in all cases: concentration: 1 μM,replicates: in singlicate; n = 1
[1] = test system: T1, SNARK
T1 construct: gene NUAK2

[2] = test system: SNRK
[3] = test system: SRC
[4] = test system: SRMS
[5] = test system: SRPK1
[6] = test system: SRPK2
[7] = test system: SRPK3
[8] = test system: STK16
[9] = test system: STK33
[10] = test system: STK35
[11] = test system: STK36
[12] = test system: STK39
[13] = test system: SYK
[14] = test system: SgK110
[15] = test system: T2, TAK1
T2 construct: gene MAP3K7

[16] = test system: TAOK1
[17] = test system: TAOK2
[18] = test system: TAOK3
[19] = test system: TBK1
[20] = test system: TEC
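Note: KINOMEscan kinase panel screen.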

| Compound | %Inh [1] [%] | %Inh [2] [%] | %Inh [3] [%] | %Inh [4] [%] | %Inh [5] [%] | %Inh [6] [%] | %Inh [7] [%] | %Inh [8] [%] | %Inh [9] [%] | %Inh [10] [%] | %Inh [11] [%] | %Inh [12] [%] | %Inh [13] [%] | %Inh [14] [%] | %Inh [15] [%] | %Inh [16] [%] | %Inh [17] [%] | %Inh [18] [%] | %Inh [19] [%] | %Inh [20] [%] |
| --- | --- | --- | --- | --- | --- | --- | --- | --- | --- | --- | --- | --- | --- | --- | --- | --- | --- | --- | --- | --- |
| Cc1ccc(Nc2ccnc(Nc3ccc4c(c3)CS(=O)(=O)C4)n2)cc1O.Cl [GW579362] | 52 | 6 | 99.9 | 87 | 99.2 | 18 | 83 | 98.5 | 89 | 22 | 92.2 | 17 | 93.2 | 0 | 99.5 | 81 | 30 | 47 | 90 | 83 |
| C[C@@H](Oc1cc(-n2cnc3cc(-c4cnn(C)c4)ccc32)sc1C(N)=O)c1ccccc1Cl [GSK580432] | 98.4 | 0 | 84 | 0 | 98.2 | 42 | 85 | 51 | 0 | 3 | 0 | 10 | 92.3 | 0 | 0 | 0 | 0 | 0 | 0 | 0 |
| C[C@@H](Oc1cc(-n2cnc3cc(-c4ccncc4)ccc32)sc1C(N)=O)c1ccccc1Cl [GSK479719] | 95.4 | 3 | 26 | 0 | 89 | 0 | 64 | 46 | 1 | 0 | 0 | 6 | 52 | 0 | 0 | 0 | 0 | 0 | 0 | 7 |
| CSc1nccc(-c2c(-c3ccc(F)cc3)ncn2CCCN2CCOCC2)n1.Cl [SB-217146] | 0 | 1 | 10 | 35 | 0 | 0 | 0 | 0 | 0 | 0 | 0 | 0 | 5 | 3 | 3 | 0 | 45 | 6 | 33 | 2 |
| COc1cc2nccc(Nc3ccc(Oc4ccccc4)cc3)c2cc1OC.Cl [GI261656] | 0 | 0 | 47 | 99.9 | 31 | 21 | 0 | 0 | 0 | 24 | 0 | 1 | 0 | 0 | 0 | 0 | 0 | 0 | 13 | 92.8 |
| Cc1cccc2c(-c3ccncc3)c(-c3ccc(F)cc3)nn12.Cl [GW461487] | 17 | 0 | 0 | 0 | 0 | 0 | 100 | 4 | 0 | 0 | 24 | 12 | 25 | 0 | 0 | 1 | 0 | 5 | 16 | 0 |
| CS(=O)(=O)c1cccc(CNc2nc(Nc3ccc4c(c3)[C@@H]3C[C@@H]4CNC3=O)ncc2C(F)(F)F)c1 | 97.6 | 0 | 0 | 0 | 91.6 | 0 | 49 | 97.3 | 0 | 0 | 10 | 9 | 93.8 | 0 | 92.2 | 51 | 24 | 36 | 98.6 | 0 |
| O=C(Nc1ccccc1)c1cccc(Oc2ccc3nccn3n2)c1 | 0 | 0 | 0 | 0 | 2 | 0 | 0 | 0 | 12 | 0 | 5 | 3 | 14 | 6 | 11 | 5 | 0 | 0 | 0 | 0 |
| CS(=O)c1ccc(-c2coc3ccc(-c4n[nH]c(=O)o4)cc23)cc1 (stereo not drawn) | 21 | 10 | 22 | 0 | 0 | 1 | 0 | 52 | 0 | 9 | 0 | 19 | 0 | 0 | 30 | 0 | 3 | 0 | 20 | 0 |
| O=C(Nc1cccc(C(F)(F)F)c1)c1cccc(Oc2ccc3nccn3n2)c1 | 0 | 1 | 17 | 0 | 3 | 0 | 4 | 7 | 22 | 8 | 0 | 2 | 14 | 26 | 4 | 4 | 9 | 0 | 12 | 7 |
| COc1cccc(CNC(=O)NC2CCN(c3ccnc(Nc4cc(OC)c(OC)c(OC)c4)n3)C2)c1 (stereo not drawn) [GSK1379765] | 45 | 0 | 24 | 0 | 39 | 0 | 73 | 64 | 0 | 8 | 0 | 10 | 9 | 0 | 0 | 0 | 0 | 0 | 36 | 13 |
| COC(=O)c1cccc(NC(=O)NC2CCN(c3ccnc(Nc4cc(OC)c(OC)c(OC)c4)n3)C2)c1 (stereo not drawn) [GSK1379767] | 21 | 0 | 19 | 0 | 35 | 45 | 4 | 61 | 0 | 0 | 0 | 5 | 34 | 0 | 12 | 0 | 0 | 0 | 32 | 0 |
| CC(=O)Nc1nc2cnc(Nc3cc(NC(=O)c4cccc(CC(C)(C)C#N)c4)ccc3C)nc2s1 | 0 | 17 | 56 | 0 | 46 | 0 | 9 | 25 | 0 | 0 | 8 | 22 | 0 | 0 | 41 | 0 | 0 | 0 | 12 | 7 |
| CN(c1cccc(CNc2nc(Nc3ccc4c(c3)CC(=O)N4)ncc2C(F)(F)F)c1)S(C)(=O)=O | 76 | 0 | 4 | 0 | 73 | 0 | 31 | 90.2 | 0 | 8 | 20 | 0 | 37 | 0 | 43 | 0 | 16 | 0 | 70 | 0 |
| NC(=O)c1ccc(-c2cc3ncnc(SCC(=O)O)c3s2)cc1 | 0 | 0 | 0 | 0 | 0 | 0 | 0 | 54 | 0 | 0 | 0 | 0 | 0 | 0 | 0 | 0 | 0 | 0 | 8 | 0 |
| Cc1ccc(CC(=O)N2CCc3cc(-c4cn(C)c5ncnc(N)c45)ccc32)cc1 [GSK2634758] | 37 | 8 | 0 | 6 | 13 | 31 | 10 | 100 | 0 | 5 | 3 | 1 | 33 | 0 | 17 | 0 | 0 | 0 | 4 | 0 |
| CC(C)c1nc(-c2cccc(NS(=O)(=O)c3ccccc3)c2)c(-c2ccnc(Nc3ccc4c(c3)CN(C)CC4)n2)s1 [GSK1649598] | 35 | 1 | 100 | 99.5 | 49 | 0 | 0 | 28 | 94.8 | 63 | 100 | 85 | 0 | 0 | 51 | 97.2 | 98.5 | 97.8 | 40 | 94.2 |
| CCn1c(-c2nonc2N)nc2cncc(Br)c21 [SB-738004] | 31 | 0 | 0 | 0 | 0 | 36 | 0 | 27 | 13 | 0 | 0 | 21 | 8 | 0 | 68 | 46 | 1 | 1 | 16 | 0 |
| O=C(Nc1ccc(Oc2ccc3nc(NC(=O)C4CC4)cn3n2)c(F)c1)c1cccn(-c2ccccc2)c1=O | 0 | 3 | 10 | 0 | 14 | 16 | 24 | 0 | 23 | 0 | 1 | 0 | 30 | 0 | 0 | 0 | 0 | 0 | 54 | 44 |
| Cc1cccc(-c2nc(Nc3ccncc3)c3sccc3n2)n1 [GW869641] | 29 | 25 | 12 | 21 | 7 | 0 | 24 | 16 | 27 | 1 | 24 | 0 | 20 | 15 | 44 | 45 | 7 | 38 | 31 | 0 |
| Cn1ccc2ncnc(Oc3ccc(NC(=O)Nc4cccc(C(F)(F)F)c4)c(F)c3)c21 | 0 | 0 | 2 | 0 | 23 | 49 | 23 | 0 | 64 | 4 | 0 | 3 | 43 | 0 | 31 | 0 | 38 | 0 | 51 | 5 |
